The list is not random: actives were taken first. Their share in the collection is about 2.3%.
YB-1 expr inh – YB-1 expression inhibition. U2OS, qRT-PCR YB-1 vs CDIP delta delta Cp, 16 h; hits give high values; zero = DMSO, each unit about twofold. delta delta Cp (YB-1 minus CDIP) (test concentration not listed). 30,000 tested, 0.37% active. AID 434959;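 active = delta delta Cp rounded down to an integer at or above 3, about 3 SD of DMSO wells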;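 note: higher means less YB-1 transcript or more CDIP transcript relative to DMSO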
U2OS ROS induce – inducers of reactive oxygen species in cancer cells; AID 624156; 46,000 tested, 2% active; U2OS ROS induction, H2DCF-DA fluorescence; ROS induction (% of piperlongumine), % at 10 µM; in the data active = ROS induction above about 79%, passing the limit was not always enough; inconclusive = no clear call, values can overlap the other calls
Large screens that a line does not name were inactive.

CC1=C(C#N)C(C(F)(F)F)(C(F)(F)F)N=C(C2CCCCC2)N1	none
COc1ccc(C2NC(=O)NC(C)=C2C(=O)c2ccccc2)cc1OC (stereo not drawn)	none (no result: YB-1 expr inh)
C=C1C(=O)O[C@H]2C1[C@H](OC(=O)/C(C)=C/CO)C/C(C)=C\CC[C@@]1(CO)OC21 (stereo partly drawn)	none
COCCOC(=O)N1C(=O)[C@@]2(c3cc(C#Cc4ccc(OC)cc4)ccc31)[C@H](c1ccccc1OCCO)N1[C@H](c3ccccc3)[C@H](c3ccccc3)OC(=O)[C@H]1[C@@H]2C(=O)N1CCN(c2ncccn2)CC1	none
Cc1c(Br)c([N+](=O)[O-])nn1C(C)C(=O)NCc1ccco1 (stereo not drawn)	none (no result: YB-1 expr inh)
O=C(Nc1ccc(F)cc1)c1cc(N2CCN(c3ccc(F)cc3)CC2)nc2ccccc12	none (no result: YB-1 expr inh)
N#Cc1c(-c2ccccc2)cc(-c2cccs2)nc1SCS(=O)Cc1ccccc1 (stereo not drawn)	U2OS ROS induce 108 (no result: YB-1 expr inh)
C[C@H](CO)N1C[C@H](C)[C@@H](CN(C)S(=O)(=O)c2ccccc2)Oc2c(NC(=O)c3nc4ccccc4s3)cccc2C1=O	none
Cc1ccc2nc(C(F)(F)F)cc(N3CCN(/C=C(/C#N)S(=O)(=O)c4ccccn4)CC3)c2c1	U2OS ROS induce 93 (no result: YB-1 expr inh)
O=C(Nc1csc2ccccc12)N1CCN(C(c2ccccc2)c2ccccc2)CC1	none (no result: YB-1 expr inh)
C[C@H](CO)N1C[C@H](C)[C@@H](CN(C)Cc2ccc(-c3ccccc3)cc2)Oc2ccc(NC(=O)c3ccncc3)cc2C1=O	none
CS(=O)(=O)N(Cc1ccccc1)c1ccccc1C(=O)Nc1cccc(Br)c1	none (no result: YB-1 expr inh)
C[C@@H]1CN([C@H](C)CO)C(=O)c2cccc(NC(=O)c3ccc(-c4nccs4)cc3)c2O[C@@H]1CN(C)Cc1ccc(C(=O)Nc2ccccc2N)cc1	U2OS ROS induce 214
COc1ccc(-c2oc3cc(OC)c(OC)c(O)c3c(=O)c2OC)cc1OC	U2OS ROS induce 82
C[C@H](CO)N1C[C@H](C)[C@@H](CN(C)Cc2ccc(Oc3ccccc3)cc2)Oc2ccc(NC(=O)Cc3ccccc3)cc2C1=O	U2OS ROS induce 138
Cc1c(C(=O)O)oc2ccc(S(=O)(=O)NCCC(C)C)cc12	none (no result: YB-1 expr inh)
COc1ccc(-c2cc(-c3ccccc3)c(C#N)c(SCS(=O)Cc3ccccc3)n2)cc1 (stereo not drawn)	U2OS ROS induce 87 (no result: YB-1 expr inh)
C[C@@H]1CCCCO[C@H](CN(C)Cc2ccc3c(c2)OCO3)[C@@H](C)CN([C@H](C)CO)C(=O)c2cc(NS(=O)(=O)c3ccc(Cl)cc3)ccc2O1	none
Cc1ccc(-n2ncc3c(=O)n(CC(=O)NCc4ccccc4Cl)cnc32)cc1C	none (no result: YB-1 expr inh)
Cc1ccsc1/C=N/NC(=O)c1ccccn1	none
Cc1ccccc1OCCn1c(CCCNC(=O)C2CCCCC2)nc2ccccc21	none (no result: YB-1 expr inh)
C[C@H](CO)N1C[C@H](C)[C@H](CN(C)C(=O)Nc2ccc(F)cc2)Oc2ncc(-c3ccccc3)cc2C1=O	none
CCCCN1C(=O)/C(=C/N(C(C)=O)c2ccccc2)SC1=S	none (no result: YB-1 expr inh)
CC(C)NC(=O)Nc1ccc2c(c1)C(=O)N([C@H](C)CO)C[C@H](C)[C@H](CN(C)C(=O)Cc1ccccc1)OCCCC[C@@H](C)O2	none
N#CCSc1nc2c(sc3ccccc32)c(=O)n1C1CCCCC1	U2OS ROS induce 157 (no result: YB-1 expr inh)
FC(F)(F)c1cccc(C=NCc2ccc(-c3cccs3)s2)c1	none (no result: YB-1 expr inh)
C[C@@H]1CCCCO[C@@H](CN(C)S(=O)(=O)c2ccc(Cl)cc2)[C@@H](C)CN([C@H](C)CO)C(=O)c2cc(NS(=O)(=O)c3ccc(Cl)cc3)ccc2O1	U2OS ROS induce inconclusive
N#Cc1c(N2CCN(C(=S)NCc3ccccc3)CC2)nc(-c2ccccc2)c2c1CCCC2	U2OS ROS induce 140 (no result: YB-1 expr inh)
O=C(/C=C/c1ccc(O)cc1)OC[C@H]1O[C@@H](Oc2cc(O)c3c(c2)OC(c2ccc(O)cc2)CC3=O)[C@H](O)[C@@H](OC(=O)/C=C/c2ccc(O)cc2)[C@@H]1O (stereo partly drawn)	U2OS ROS induce 165
COC(/C=C/C(OC(C)=O)C(C)OC(C)=O)C(O)C1CC=CC(=O)O1 (stereo not drawn)	U2OS ROS induce 105
COc1cccc(OC)c1C(=O)N1CCN(C(=O)COc2ccc(Cl)cc2)CC1	none (no result: YB-1 expr inh)
C[C@H](CO)N1C[C@H](C)[C@@H](CN(C)Cc2ccc(Cl)c(Cl)c2)Oc2c(NC(=O)c3ccc(-c4nccs4)cc3)cccc2C1=O	U2OS ROS induce 97
Cc1noc(C)c1NC(=O)Nc1ccc2c(c1)CC(=O)N([C@H](C)CO)C[C@@H](C)[C@@H](CN(C)S(=O)(=O)c1cccs1)O2	U2OS ROS induce 106

Source: PubChem (Broad Institute)
